From PubChem BioAssay (NCI)
The panel holds about 79,000 compounds, 15% with a hit somewhere; the sample as a whole holds those more often. The source made the active and inactive calls. Rule as the data show it: active = growth inhibition above about 70%; inactive = the rest.

Assays:
[1] = NCI Yeast Anticancer Drug Screen. Data for the rad50 strain (AID 155);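 also: 0% = growth of vehicle-only cultures of the same strain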; settings: S. cerevisiae rad50 strain growth inhibition; at 50.0 µM; stronger effect = higher value
How it was run: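 Relative growth inhibition (compound vs vehicle) was measured in yeast with a defined repair-gene alteration.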

[2] = NCI Yeast Anticancer Drug Screen. Data for the mec2-1 strain (AID 157); settings: S. cerevisiae mec2-1 strain, at 50.0 µM, stronger effect = higher value
How it was run: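 mec2-1 yeast strain, carrying an alteration in DNA damage repair or cell cycle control, was exposed to compounds; growth inhibition was measured relative to vehicle-treated controls.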

[3] = NCI Yeast Anticancer Drug Screen. Data for the sgs1 mgt1 strain (AID 161);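 also: 0% = growth of cultures given vehicle only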; settings: S. cerevisiae sgs1 mgt1 strain, at 50.0 µM, stronger effect = higher value
How it was run: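 Percent growth inhibition was derived by comparing compound-exposed mutant yeast with vehicle-exposed cultures. The strain carries alterations in DNA damage repair.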

[4] = NCI Yeast Anticancer Drug Screen. Data for the cln2 rad14 strain (AID 165);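 also: 0% = growth equal to vehicle treated cultures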; settings: S. cerevisiae cln2 rad14 strain, at 50.0 µM, stronger effect = higher value
How it was run: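 Yeast carrying cln2 and rad14 alterations (cell cycle control and DNA damage repair) were exposed to compounds. Growth inhibition was measured against vehicle-treated controls.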

[5] = NCI Yeast Anticancer Drug Screen. Data for the bub3 strain (AID 167); settings: S. cerevisiae bub3 mutant strain, at 50.0 µM, stronger effect = higher value
How it was run: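 Screening used yeast with an engineered genetic alteration affecting cell cycle control. Compound-exposed cultures were compared with vehicle cultures, and reduced growth was taken as inhibition.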

[6] = NCI Yeast Anticancer Drug Screen. Data for the mlh1 rad18 strain (AID 175); settings: S. cerevisiae mlh1 rad18 strain growth inhibition; at 50.0 µM; stronger effect = higher value
How it was run: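 Growth inhibition of the yeast strain was measured after compound exposure and expressed relative to vehicle-treated controls. The strain carries defined defects in DNA damage repair.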

Measured: growth inhibition

CC(=O)N(C)N=Nc1ccc(Cl)cc1
inactive: [1] 10.4% | [2] 11.7% | [3] 2.05% | [4] -17.6% | [5] 3.8% | [6] 15.9%

O=C1CCN2C(=O)CCN12
inactive: [1] 1.1% | [2] -10.2% | [3] 18.7% | [4] 14.8% | [5] 11% | [6] 2.35%

Cc1ccc(S(=O)(=O)C(CCC(=O)c2ccccc2)(CCC(=O)c2ccccc2)[N+](=O)[O-])cc1
inactive: [1] -9.05% | [2] -9.45% | [3] -10% | [4] -26% | [5] -1.5% | [6] 0%

CN(C)/C(N)=N/S(=O)(=O)c1ccc(C#N)cc1
inactive: [1] 5% | [2] 2.85% | [3] -0.25% | [4] 6.1% | [5] 4.7% | [6] 2.45%

CCOC(=O)c1cnc2ccccn2c1=O
inactive: [1] 5.15% | [2] 6.15% | [3] 7.3% | [4] 7.2% | [5] -18% | [6] -2.25%

C#CCOc1ccc(C(F)(F)F)cc1
inactive: [1] -8.1% | [2] -15.4% | [3] -1.6% | [4] -17.4% | [5] 15.4% | [6] -2.05%

Oc1ccc(Cl)c(O)c1
inactive: [1] 30.1% | [2] -0.55% | [3] -3.65% | [4] 0.9% | [5] -6% | [6] 21.7%

O=C(Nc1ccccc1Cl)Nc1cccc2ccccc12
inactive: [1] 15.2% | [2] 1.3% | [3] 17.8% | [4] -1.6% | [5] 4.55% | [6] 8.65%

CS(=O)(=O)C(C#N)c1nc2ccccc2nc1Cl (stereo unspecified)
inactive: [1] -20.6% | [2] -17.7% | [3] -53.1% | [4] -9.6% | [5] -42% | [6] -30.6%

CCNCc1cc(Nc2cc(C)nc(/N=C(\N)Nc3ccc(Cl)c(Cl)c3)n2)ccc1OC
active: [1] 98.8% | [2] 99% | [3] 99.3% | [4] 97.5% | [5] 98.2% | [6] 98.4%

[Cl][Eu]([Cl])[Cl]
inactive: [1] 22.4% | [2] 17.9% | [3] 24.2% | [4] 42.9% | [5] 34.2% | [6] 19.8%

CCCCCCCCOCCS(=O)(=O)O
inactive: [1] 13.4% | [2] -18.6% | [3] -0.15% | [4] -22.6% | [5] -10.8% | [6] 35.8%

CNC(=O)CN(CC(=O)NC)C(=O)NC
inactive: [1] 9.95% | [2] 7.3% | [3] -18% | [4] -3.65% | [5] -2.35% | [6] 1.55%

Cc1cccc(C)c1NCC1CO1 (stereo unspecified)
inactive: [1] -17.4% | [2] -14.3% | [3] -6.3% | [4] 13.2% | [5] -17.6% | [6] -11.2%

Cc1cc(NC(=O)NC(=O)c2ccccc2NC(=O)CN)ccc1Oc1ncc(Br)cn1
inactive: [1] 6% | [2] -13.8% | [3] 40.3% | [4] 11.4% | [5] 15.1% | [6] -43.5%

CN(C)Cc1ccc2ccccc2c1
inactive: [1] 0.2% | [2] 7.1% | [3] 9.95% | [4] -39.1% | [5] 6.85% | [6] -14.3%

c1ccc2c(c1)cnc1cc3c(cc12)ncc1ccccc13
inactive: [1] 8.05% | [2] 19.9% | [3] 9.3% | [4] 14.8% | [5] -6.45% | [6] 28.8%

Nc1ccc(CCc2ccc3ccccc3n2)cc1
inactive: [1] 33.2% | [2] -9.25% | [3] 15.9% | [4] 7.9% | [5] -16.2% | [6] 33.5%

CCCC1(C)OCC(C)([N+](=O)[O-])CO1 (stereo unspecified)
inactive: [1] -26% | [2] -11.2% | [3] -3.25% | [4] -22.4% | [5] -24% | [6] 10.8%

O=C(/C=C/c1ccc(OCCCCCCCCCCOc2ccc(/C=C/C(=O)c3ccc(Cl)cc3)cc2)cc1)c1ccc(Cl)cc1
inactive: [1] 5.3% | [2] -1.45% | [3] -15.3% | [4] 16.1% | [5] 22.5% | [6] 15.6%

COc1ccc2nc(NC(=O)C(=O)NNC(=O)c3ccncc3)sc2c1
inactive: [1] -24.5% | [2] -24% | [3] -10.1% | [4] 21.1% | [5] -22.9% | [6] -14.7%

O=S(=O)(O)c1ccccc1P(c1ccccc1)c1ccccc1
inactive: [1] 17.1% | [2] 17.7% | [3] 8.15% | [4] 36.1% | [5] 17.6% | [6] 14.6%

O=c1[nH]nc(-c2ccccc2)c2c1[nH]c1ccccc12
inactive: [1] -13.8% | [2] -15.7% | [3] -0.85% | [4] -33.9% | [5] -12.4% | [6] -12.1%

O=C1CC2C(O)OC(O)C(C1)N2C(=O)OCC(Cl)(Cl)Cl (stereo unspecified)
inactive: [1] 10.8% | [2] -15.9% | [3] -8.55% | [4] 12.6% | [5] -17.4% | [6] -6.6%

CC(NC(=O)Nc1ccccc1Cl)c1ccccc1 (stereo unspecified)
inactive: [1] -2.05% | [2] 17.6% | [3] 1.5% | [4] -10.8% | [5] 34% | [6] 11.1%

CCC[CH2][Sn]([CH2]CCC)([O]C(=O)c1cccc(F)c1F)[O][Sn]([CH2]CCC)([CH2]CCC)[O]C(=O)c1cccc(F)c1F
active: [1] 89.4% | [2] 91.5% | [3] 91.2% | [4] 88.5% | [5] 90% | [6] 86%

CC1CCC(O)CC1C (stereo unspecified)
inactive: [1] -17.9% | [2] -24.6% | [3] -57% | [4] 27.2% | [5] -33.6% | [6] -10.1%

CCC1=Nc2ccccc2C(c2ccccc2)NC1=O (stereo unspecified)
inactive: [1] -2% | [2] -19.7% | [3] 4.5% | [4] 6% | [5] -9.65% | [6] 24.9%

CN(C)CC1CCC(CN(C)C)C1=NO (stereo unspecified)
inactive: [1] 13.7% | [2] -2.55% | [3] -4.1% | [4] 7.4% | [5] -1.5% | [6] 6.45%

CS(=O)(=O)OCCCSCCSCCCOS(C)(=O)=O
inactive: [1] -4% | [2] -0.05% | [3] 3.1% | [4] -4.8% | [5] -11.2% | [6] -10.1%

CCCCN(CCCC)C(=O)OCC
inactive: [1] 30.2% | [2] 8.3% | [3] 6.35% | [4] 12.4% | [5] 19.2% | [6] 14.5%

CCOC(=O)N1C2C(c3ccccc3)=NC(C)(C)N2C(c2ccc([N+](=O)[O-])cc2)N1C(=O)OCC (stereo unspecified)
inactive: [1] 17.9% | [2] -7% | [3] -4.55% | [4] 15.2% | [5] -2.2% | [6] -2.9%

N/N=C1\CCCc2c1no[n+]2[O-]
inactive: [1] 6.05% | [2] -4.05% | [3] -0.5% | [4] 4% | [5] -9.9% | [6] 3.2%

O=C(C=c1sc(=CC(=O)c2ccccc2)s1)c1ccccc1
inactive: [1] -3.5% | [2] -4.35% | [3] 14.7% | [4] -41.3% | [5] 2.1% | [6] -35.6%

CCOc1c(OC)cc(C2c3cc4c(c(OCC)c3CC3COC(=O)C32)OCO4)cc1OC (stereo unspecified)
inactive: [1] 36.8% | [2] 16.1% | [3] 48.6% | [4] 28.1% | [5] 19.8% | [6] 0.25%

O=C(NCCO)C(=O)NCCO
inactive: [1] 5.25% | [2] -13.3% | [3] 5.7% | [4] -9.35% | [5] -2.55% | [6] 17.6%

CCCCC#CCC#Cc1ccccc1
inactive: [1] -4.3% | [2] 5.25% | [3] 6.85% | [4] 23.2% | [5] -10.9% | [6] 10.1%

CC(=O)OC1CCC2(C)C(CCC3C2CC(OC(C)=O)C2(C)C(C(C)CCC(c4ccccc4)c4ccccc4)CCC32)C1 (stereo unspecified)
inactive: [1] 9.1% | [2] -20.4% | [3] 1.1% | [4] 14.9% | [5] 0.15% | [6] -1.55%

CC1OC(OC(=O)c2ccc([N+](=O)[O-])cc2)CC(OC(=O)c2ccc([N+](=O)[O-])cc2)C1OC(=O)c1ccc([N+](=O)[O-])cc1 (stereo unspecified)
inactive: [1] 18.4% | [2] 5.45% | [3] -10.2% | [4] 24.7% | [5] 1.6% | [6] -24.8%

Cc1c(C)c(O)c(C)c(C)c1O
inactive: [1] -8.8% | [2] -17.1% | [3] -4.85% | [4] -13.2% | [5] 6.85% | [6] 11.4%

CC1CCCN(N=Nc2ccc(Br)cc2-c2nc(N)c3cc(Br)ccc3n2)C1 (stereo unspecified)
active: [1] 99.2% | [2] 99.2% | [3] 99.5% | [4] 98.2% | [5] 99% | [6] 99%
